Most compounds without a hit are left out; they make up all but 3.2% or so of the library.
MEKK2 WT-MEK5 – modulators of MEK5 binding to wildtype MEKK2, primary screen, biochemical, multiplex bead flow cytometry, Alexa488-MEK5. actives 1.1% (n = 290,000). binding response (% of control), % at 10 µM. Alexa488-MEK5 binding to MEKK2 WT; actives lie on both sides. Mitogen-activated protein kinase kinase kinase 2 (Homo sapiens), Q9Y2U5. AID 1531, 2009; in the data active = binding response below about 67% or above about 130%
NRP1-CendR mod – modulators of CendR peptide binding to NRP-1, primary screen, biochemical, fluorescence polarization, uHTS | Neuropilin-1 (Homo sapiens), O14786 | FAM-RPARPAR peptide binding to NRP-1 | inhibition, % at 25 µM | actives 0.85% (n = 360,000) | AID 602438, 2012;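 active = inhibition or corrected inhibition above about 18%, plus a signal ratio from 0.5 to 1.5, limit read from the data, passing the limit was not always enough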
MEKK2mut PB1 HTS – MEK5 binding signal on mutant MEKK2 PB1, primary screen, biochemical, multiplex bead flow cytometry, Alexa488-MEK5. actives 0.35% (n = 290,000). Alexa488-MEK5 binding to MEKK2 mutant. percent response, % at 10 µM; in the data active = percent response above about 24%, passing the limit was not always enough
MEKK3 PB1 HTS – modulators of MEKK3-MEK5 PB1 binding, primary screen, biochemical, wildtype MEKK3, multiplex bead flow cytometry, Alexa488-MEK5 | bead-based flow cytometry, Alexa488-MEK5 binding to MEKK3; actives lie on both sides; 0 = blocked by unlabeled MEK5, 100 = vehicle | binding response (% of control), % at 10 µM | actives 1.4% (n = 290,000) | AID 1529, 2009;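 active = binding response more than 3 SD above or below the average of its plate-row segment, actives on both sides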;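 also: Alexa488 bead fluorescence after subtracting the streptavidin-only scavenger bead signal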
Target sequence (Q99759 whole entry, looked up): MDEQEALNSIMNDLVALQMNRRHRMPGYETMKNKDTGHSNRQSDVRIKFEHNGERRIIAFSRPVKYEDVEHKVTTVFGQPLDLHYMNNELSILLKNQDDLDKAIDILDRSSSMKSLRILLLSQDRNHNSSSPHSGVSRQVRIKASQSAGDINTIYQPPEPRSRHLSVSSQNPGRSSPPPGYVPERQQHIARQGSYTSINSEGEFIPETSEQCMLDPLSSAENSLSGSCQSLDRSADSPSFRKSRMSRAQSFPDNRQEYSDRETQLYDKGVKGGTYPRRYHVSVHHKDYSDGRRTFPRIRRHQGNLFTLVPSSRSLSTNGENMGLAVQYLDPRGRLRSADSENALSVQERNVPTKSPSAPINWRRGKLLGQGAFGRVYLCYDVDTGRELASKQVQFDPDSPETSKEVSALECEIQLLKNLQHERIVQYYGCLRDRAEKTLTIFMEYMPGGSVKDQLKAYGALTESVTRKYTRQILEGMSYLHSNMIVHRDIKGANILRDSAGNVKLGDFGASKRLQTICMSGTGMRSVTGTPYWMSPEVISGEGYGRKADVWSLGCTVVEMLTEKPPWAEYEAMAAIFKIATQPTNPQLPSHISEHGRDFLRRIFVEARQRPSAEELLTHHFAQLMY
SKN-1 inh – suppressors of acrylamide-induced Pgst-4::GFP reporter in worms, primary screen, SKN-1 inhibitor project, whole organism, uHTS, GFP/RFP fluorescence ratio, strain VP596. inhibition, % at 21.8 µM. AID 624304, 2012. actives 0.49% (n = 360,000). C. elegans VP596 Pgst-4::GFP/RFP ratio, 24 h;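 active = interference check ratio from 0.5 to 1.5 plus GFP to RFP signal ratio inhibition reaching or exceeding a fixed threshold, cut at about 30% in these data, passing the limit was not always enough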
Hits are given with their value; . = inactive; / = no result shown; ! = repeats disagree; [ ] = dose if it differs, or a comment.

SMILES	MEKK2 WT-MEK5	NRP1-CendR mod	MEKK2mut PB1 HTS	MEKK3 PB1 HTS	SKN-1 inh
CCCCOc1ccc(C2OC34CCCCC3C(C#N)(C#N)C2(C#N)C(=N)O4)cc1 (stereo not drawn)	.	.	.	.	.
CC(C)(C)c1nnc(NC(=O)Nc2ccc(Cl)cc2)s1	-4.0	.	.	.	.
OCCNc1ncnc2ccc(Br)cc12	.	44	.	.	.
Cc1cc2cc(CNC(=O)Nc3ccc(Cl)c(Cl)c3)ccc2n1C	.	19	.	.	.
Cc1ccc(S(=O)(=O)N2C[C@H]3C(=O)C[C@@H](c4ccc(Cl)cc4)N(S(=O)(=O)c4ccccc4C)[C@H]3C[C@H]2c2ccccc2)cc1	/	.	/	/	.
COC(=O)c1cc2c(-c3ccccc3)cc3ccccn3c-2c1C(=O)OC	.	.	.	.	.
CCO[C@H]1OC(C(=O)NCc2nc3ccccc3[nH]2)=C[C@@H](c2ccccc2)[C@@H]1CCCO	.	.	.	.	.
CCCOc1ccc(S(=O)(=O)n2cc(F)c(=O)[nH]c2=O)cc1	.	.	.	.	.
COc1ccc(F)cc1-c1cc(C(=O)NCc2cccc(C(F)(F)F)c2)[nH]n1	/	18.0	/	/	.
Cc1ccc(S(=O)(=O)N2C3CC(c4ccccc4)N(S(=O)(=O)c4cccc(Cl)c4)CC3C(=O)C[C@H]2c2ccccc2)cc1 (stereo partly drawn)	/	.	/	/	.
Cc1cccc(C)c1NC(=O)c1csc(COCCO)n1	/	.	/	/	.
COc1ccc(C(=O)NCc2ccc3c(c2)cc(C)n3C)cc1	.	.	.	.	44
O=[N+]([O-])c1cccc2ccc(/C=C/c3ccc(Cl)cc3)nc12	.	.	.	.	39
Cc1ccn2c(-c3csc(NCc4ccccc4)n3)c(C)nc2c1	.	25.4	.	.	.
COc1ccc(Br)cc1CNC(=O)CCc1nc(-c2ccc(C)cc2)no1	.	23	.	.	.
CCn1nnc2sc3c(c2c1=O)CCC(C)C3 (stereo not drawn)	.	.	.	.	36
CSc1nc2ccccc2c(=O)n1C1CCOC(C)(C)C1 (stereo not drawn)	.	28	.	.	.
Cc1nnc(NC(=O)c2ccccc2C(=O)O)s1	.	35	.	.	.
CCOc1cc(C(=O)NCCN2CCOCC2)cc(OCC)c1OCC	.	26	.	.	.
Clc1c(-c2ccccc2)nnn1-c1ccccc1	.	.	.	.	36
CCOC(=O)c1c(C)[nH]c(C(=O)N(C)CC(=O)Nc2ccc(OCC)c(OCC)c2)c1C	/	.	/	/	.
CSCCC(c1nnnn1C1CCCC1)N1CCN(C/C=C/c2ccccc2)CC1 (stereo not drawn)	/	.	/	/	.
CCN(CC)S(=O)(=O)c1cc(NC(=O)c2n[nH]c(=O)c3ccccc23)ccc1C	-3.0	.	.	.	.
Nc1c(C(=O)CSc2nc(-c3ccccc3)cs2)c(=O)[nH]c(=O)n1C1CC1	/	.	/	/	.
COc1ccccc1/C=C/CN1CCCC(CO)(Cc2cccc(Cl)c2)C1 (stereo not drawn)	190	.	60	.	.
SMILES	MEKK2 WT-MEK5	NRP1-CendR mod	MEKK2mut PB1 HTS	MEKK3 PB1 HTS	SKN-1 inh
Cc1ccc(SCCN2CCN(C)CCC2=O)cc1	.	26	.	.	.
Cc1ccc(-n2nc3c(c2NC(=O)c2ccc4c(c2)OCO4)CS(=O)(=O)C3)cc1	0.0[inhibitor]	.	.	2.0[inhibitor]	.
CC(C(=O)NCC1CCCO1)N1C(=O)C2C3CC(C(Br)C3Br)C2C1=O (stereo not drawn)	.	19.1	.	.	.
O=C(COC(=O)c1n[nH]c(=O)c2ccccc12)c1ccccc1	.	.	.	.	.
O=C(/C=C/c1ccc(Cl)cc1Cl)Nc1ccc(CN2CCOCC2)cc1	.	.	.	.	47
O=C(c1cccs1)N1CCc2c([nH]c3ccccc23)C1c1ccc(Cl)cc1 (stereo not drawn)	.	.	.	.	50.0
Oc1ccc(C[C@H]2CNC(=S)N2CC2CCCN2C[C@H](Cc2ccc(O)cc2)N2C[C@H](Cc3ccccc3)N(CC3CCCCC3)C2=S)cc1 (stereo partly drawn)	/	.	/	/	.
COc1cc(OC)cc(C(=O)N[C@H](C(=O)NC2CCCc3ccccc32)C(C)C)c1 (stereo partly drawn)	/	27.1	/	/	.
C(=C\c1nnc(-c2cccs2)o1)/c1ccccc1	.	.	.	.	77
O=C(CCc1c[nH]c2ccccc12)N1CCN(S(=O)(=O)c2ccc(F)cc2)CC1	/	.	/	/	.
CC1CCN(c2ccccc2NC(=O)c2ccc(Br)o2)CC1	.	.	.	.	.
Cc1noc(C)c1NC(=O)Nc1ccc2c(c1)C(=O)N([C@H](C)CO)C[C@H](C)[C@@H](CN(C)C(=O)NC(C)C)O2	/	27	/	/	.
Cc1cc(-c2nnc3n2N=C(c2ccc(-c4ccccc4)cc2)CS3)n[nH]1	.	.	.	.	.
Cc1cc(N(C)C)cc(C)c1N=Nc1cc[n+]([O-])cc1	/	.	/	/	.
CCc1ccc(NC(=O)c2cccc(C(=O)Nc3ccc(CC)cc3)n2)cc1	-9.0[inhibitor]	.	.	0.0[inhibitor]	.
CC[C@]12c3[nH]c4ccccc4c3CCN1C(=O)C(CC(=O)NCCCN(C)C)C[C@@H]2C(=O)N1CCN(C(=O)c2ccco2)CC1 (stereo partly drawn)	/	.	/	/	.
COc1ccccc1CNC(=O)c1cccc(S(=O)(=O)N2CCN(c3ccc(F)cc3)CC2)c1	/	.	/	/	.
O=C(Nc1ccc(F)cc1)c1cc(S(=O)(=O)Nc2ccc(F)cc2)cs1	.	26	.	.	.
Cc1c(CCOC(=O)CC23CC4CC(CC(C4)C2)C3)sc[n+]1CC(=O)c1ccccc1	139.0	.	.	.	.
C/C=C/c1ccc2c(c1)O[C@H](CN(C)CC1CCOCC1)[C@@H](C)CN([C@H](C)CO)S2(=O)=O	/	.	/	/	.
COc1cc(C(=O)Nc2ccncc2)c([N+](=O)[O-])cc1OC	.	.	.	.	.
Fc1cccc(-c2csc(-c3ccno3)n2)c1	.	.	.	.	51.9
OCC1OC(n2ccc3c(NO)ncnc32)C(O)C1O (stereo not drawn)	/	.	/	/	.
COC(=O)[C@@]12C[C@@H](CC(=O)N3CCN(C(=O)c4ccco4)CC3)C(=O)N(Cc3cccc4ccccc34)C1=CCC(C)(C)C2	/	.	/	/	.
O=C(NC1CCCC1)C(c1ccccc1)n1c(Cc2cc(F)cc(F)c2)nc2ccccc21 (stereo not drawn)	/	.	/	/	.
Cc1ccc(Oc2nnc(-c3ccc(C)cc3)c3ccccc23)cc1	.	28.9	.	.	.
Cc1ncc2c(n1)NC(=O)NC2	/	.	/	/	.
O=C(N1CCCCCC1)N1CCN(C(=O)N2CCCCC2)CC1	.	28.2	.	.	.
COc1ccc(NC(=O)C(C)Sc2ccccc2)cc1 (stereo not drawn)	.	42	.	.	.
CC(C)CN(CC(C)C)c1nn[nH]n1	/	.	/	/	.

Assay outcomes deposited in PubChem BioAssay by several laboratories.
